Screens as filed in PubChem BioAssay.
This is a sample that favours compounds with a hit; in the whole collection about 11% have one here.
Vaccinia mCherry = inhibitors of vaccinia virus infection (mCherry reporter signal) | actives 0.63% (n = 310,000) | Potency, µM (series often up to 36.5 µM), for the others: at the highest dose activity change, negative = inhibition, hits mostly inhibitors | Vaccinia virus mCherry reporter infection, fluorescence | AID 720579; calls by dose curve; tested in A549 cells; also: % is scaled to controls: 0 for no effect and ±100 for the full control effect; nearly all actives have a fitted effect of over 35% in size
Pf growth 48h = P. falciparum growth inhibition at 48 hours (one generation) | P. falciparum luciferase growth in erythrocytes, 48 h | Potency, µM (highest dose often 28.7 µM), for the others: at the top dose activity change, negative = inhibition, usual class: inhibitors | actives 5.9% (n = 310,000); also: % is scaled to controls: 0 for no effect and ±100 for the full control effect
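Firefly luciferase activity from engineered P. falciparum reports growth; inhibitors lower the luminescent signal. Cultures contained 2% hematocrit erythrocytes at 0.1% final parasitemia.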
NS1 inh = influenza NS1 inhibition; Potency, µM (doses to about 46.1 µM), without a hit: at the highest dose activity, positive = more growth; actives 0.4% (n = 270,000); calls by dose curve; also: actives are rising curves; nearly all actives have a fitted effect of over 50% in size
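Recovery from NS1-induced slow growth read by OD600 in budding yeast switched to galactose assay medium (pH 6.0, -URA) at 1:100 dilution. Compound 23 nl per well; the matching strain lacking NS1 serves as control.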
HCV inhibitor = HCV inhibition; AID 651820; Huh7.5.1 HCVcc-Cre infection, luciferase reporter, 44 h; actives 3.4% (n = 340,000); Potency, µM (doses to about 41.8 µM), inactives show at the top dose activity change, negative = inhibition, actives largely listed as inhibitors; also: % is scaled to controls: 0 for no effect and ±100 for the full control effect
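Seed cells (1,000/well) for 4 h; treat with compound and infect with HCVcc-Cre, moi about 0.5. Incubate 44 h, then detect luciferase activity.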
Pf growth 96h = P. falciparum growth inhibition at 96 hours; P. falciparum luciferase reporter growth, 96 h; Potency, µM (top dose mostly 28.7 µM), inactives show at the highest dose activity change, negative = inhibition, hits mostly inhibitors; actives 6.9% (n = 320,000); also: % is scaled to controls: 0 for no effect and ±100 for the full control effect
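Cell-based qHTS: luciferase-tagged P. falciparum in erythrocytes (2% hematocrit, 0.05% parasitemia final) incubated with compounds for 96 hours, 37 C, 5% CO2; luciferase detection reagent then added and luminescence measured.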
Vaccinia Venus = inhibitors of vaccinia virus (Venus reporter); AID 720580; actives 0.46% (n = 330,000); Vaccinia virus Venus reporter expression, fluorescence; Potency, µM (highest dose often 36.5 µM), without a hit: at the highest dose activity change, negative = inhibition, usual class: inhibitors; calls by dose curve; tested in A549 cells; also: % is scaled to controls: 0 for no effect and ±100 for the full control effect; nearly all actives have a fitted effect of over 30% in size
The depositor's hits bear a star; i = inactive; ? = inconclusive; nt = no result given; [ ] = dose if it differs, or a comment. Unless noted, calls follow the shape of the dose curve; as a rule, active = well fitted inhibition curve with a large enough effect; inconclusive = small, poorly fitted or top-dose-only effect, or another doubt; inactive = no such curve, though single readings can be large or run the other way. Potency is read from the fitted curve at half-maximal effect.

SMILES	Vaccinia mCherry	Pf growth 48h	NS1 inh	HCV inhibitor	Pf growth 96h	Vaccinia Venus
COc1ccccc1C(=O)OCC(=O)N1CCC(Cc2ccccc2)CC1	nt	1%	nt	4%	-11%	nt
Cc1cc(N2CCCC(C(=O)Nc3ccc4c(c3)CCC4)C2)n2ncnc2n1 (configuration not stated)	nt	-19%	2%	?	16%	nt
COc1ccccc1C(CNC(=O)c1cccc(NS(=O)(=O)c2ccc(C)c(F)c2)c1)N1CCCC1 (configuration not stated)	-28%	13µM*	nt	?	12µM*	-18%
CCN1CCN(C(=O)NC(c2ccc(C)c(F)c2)C(Cl)Cl)CC1 (configuration not stated)	-10%	-13%	nt	-12%	-4%	5%
COc1ccc(-c2noc(-c3ccco3)n2)cc1OC	i	199%	-54%	11µM*	?	-14%
Cc1ccc(Oc2ccc(C(=O)NCc3ccncc3)cc2)cc1	-28%	?	nt	3.2µM*	?	-7%
O=C(Oc1nsnc1N1CCOCC1)N1CCCC1	nt	nt	nt	1%	nt	nt
CCOC(=O)C1CCCN(c2c(Nc3ccc(C)c(C)c3)c(=O)c2=O)C1 (configuration not stated)	?	8.3µM*	-1%	12%	-16%	-10%
Cc1cccn2c(=O)c3cc(C(=O)NC4CCCC4)c(=N)n(CCCN4CCOCC4)c3nc12	-1%	2.3µM*	12%	-19%	14%	-15%
Cc1cc(O)c(C(C)C)cc1C1(c2cc(C(C)C)c(O)cc2C)OC(=O)c2ccccc21	?	2.1µM*	-8%	5.6µM*	1.2µM*	?
CC1=C(C(=O)Nc2cccc(C(=O)NC3CCCCC3C)c2)SCCO1 (configuration not stated)	-9%[7.34 µM]	-11%	-6%	?	9.3µM*	1%[7.34 µM]
Cc1ccc(S(=O)(=O)N2CCN(C(=O)COC(=O)/C=C/c3ccc([N+](=O)[O-])cc3)CC2)c(C)c1	nt	nt	nt	-6%	nt	nt
CC(=O)OCC1=C(C(=O)O)N2C(=O)[C@@H](NC(=O)Cc3ccccc3)[C@H]2SC1	28%	nt	nt	16%	nt	3%
CCOC(=O)c1cn(-c2ccccc2CO)c2c(F)c(F)c(F)cc2c1=O	nt	21%	-8%	7%	?	nt
CCOc1ccccc1C1CC(=O)Nc2cc(C)c(C)cc21 (configuration not stated)	nt	16%	-3%	?	12µM*	nt
CCCCNC(=O)C1(C)CCCCN1Cc1ccc(OCc2ccccc2)cc1 (configuration not stated)	13%	nt	nt	nt	nt	-8%
CCOc1ccc(CN(C(=O)c2cc3ccccc3oc2=O)C2CCS(=O)(=O)C2)cc1 (configuration not stated)	-2%	-1%	-2%	9%	13%	-15%
COc1cc(-c2nc3sc(C)c(C)c3c(=O)o2)cc(OC)c1OC	nt	0%	9%	12%	?	nt
Cc1ccc(-n2nc(C)c3c2OC(N)=C(C#N)C3c2ccncc2)cc1 (configuration not stated)	-10%	-2%	6%	2%	0.52µM*	-8%
O=c1cc(NS(=O)(=O)c2ccccc2)nc(SCc2ccc(Cl)cc2)[nH]1	-10%	?	?	?	?	-23%
Cc1cc(C)cc(OCC(=O)OCC(=O)Nc2c(C)n(C)n(-c3ccccc3)c2=O)c1	i	11%	7%	1µM*	12%	-15%
Cc1ccc(CNC(=O)c2c(-c3ccccc3F)noc2C)o1	-14%	nt	nt	nt	nt	-9%
COc1ccc(N(C)S(=O)(=O)c2cccc(C(=O)Nc3ccc(N4CCOCC4)cc3)c2)cc1	nt	8.3µM*	nt	?	?	nt
Cc1ccc(S(=O)(=O)n2ccc(-c3cccc(OCc4c(F)cccc4Cl)c3)n2)cc1	nt	3.7µM*	26%	?	0.74µM*	nt
COc1ccc(OC)c(Nc2nc(N)c([N+](=O)[O-])c(NCc3ccccc3)n2)c1	?	3%	-1%	-41%	9%	5%
COc1c(C)cccc1C(=O)NC(=S)Nc1ccccc1N1CCCC1	nt	?	19%	?	?	nt
O=C(COc1cccc(C(F)(F)F)c1)NCC(c1cccs1)N1CCOCC1 (configuration not stated)	nt	13µM*	nt	?	15µM*	nt
